Among the data in PubChem BioAssay (EPA / NIEHS) are AC50 and outcome values, retold here.

Read-out in assay [1]: E-selectin (Homo sapiens) (UniProt P16581)
The experiment in a line: BSK_IMphg_ESelectin: BioMAP Diversity Plus: IMphg Assay for Eselectin Biomarker Activity (AID 2284291). Particulars: primary human endothelial cells with macrophages. The procedure, abridged:
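Human venular endothelial cell–macrophage co-culture, E-selectin measured by ELISA 24 h after chemical dosing. Signal fitted in the positive direction against DMSO as negative control and baseline.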

A short description of assay [2]: BSK_IMphg_SRB: Viability Assessment in the BioMAP Diversity Plus: IMphg Assay (AID 2284292).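 Further: measured one day after compound addition.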 Particulars: primary human endothelial cells with macrophages. The procedure, abridged: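 Human venular endothelial cells with macrophages, 24 h after chemical dosing; total protein by 0.1% SRB staining after 10% TCA fixation, read at 560 nm. Positive-direction fitting versus DMSO baseline.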

Read-out in assay [3]: Macrophage colony-stimulating factor (MCSF), CSF1 (gene 1435)
Kind of assay: BSK_IMphg_MCSF: BioMAP Diversity Plus: IMphg Assay for Macrophage colony-stimulating factor (MCSF) Biomarker Activity (AID 2284293). Particulars: primary human endothelial cells with macrophages. The procedure, abridged:
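Co-culture of human venular endothelial cells and macrophages, 24 hours of chemical exposure. M-CSF quantified by ELISA, with parallel SRB total-protein staining for cytotoxicity; activity fitted relative to DMSO.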

Read-out in assay [4]: Interleukin-10 (IL10), IL10 (gene 3586)
The experiment in a line: BSK_IMphg_IL10: BioMAP Diversity Plus: IMphg Assay for Interleukin-10 (IL10) Biomarker Activity (AID 2284294). Particulars: primary human endothelial cells with macrophages. The procedure, abridged: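 Human venular endothelial cells cocultured with macrophages, dosed 24 h; IL-10 measured by ELISA, activity relative to DMSO. Cytotoxicity assessed in parallel cultures by sulforhodamine B total-protein staining.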

Assay [5] can be described thus: BSK_IMphg_SRB.Mphg: Macrophage Viability Assessment in the BioMAP Diversity Plus: IMphg Assay (AID 2284295). Particulars: primary human endothelial cells with macrophages. The procedure, abridged: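 Venular endothelial cells co-cultured with macrophages, read 24 h after dosing. Total protein measured by 0.1% SRB staining after 10% TCA fixation, absorbance at 560 nm. Fitted in positive direction against DMSO baseline.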

Read-out in assay [6]: Thrombomodulin, THBD (gene 7056)
Kind of assay: BSK_LPS_Thrombomodulin: BioMAP Diversity Plus: LPS Assay for Thrombomodulin Biomarker Activity (AID 2284296). To be noted: primary human HUVEC with PBMC. The procedure, abridged:
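Human umbilical vein endothelial cells co-cultured with PBMC and stimulated with LPS; cell-surface thrombomodulin measured by ELISA 24 hours after compound. Gain or loss versus DMSO; cytotoxicity checked by SRB staining in parallel cultures.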

Read-out in a further assay: CD69, CD69 (gene 969)
Kind of assay: BSK_LPS_CD69: BioMAP Diversity Plus: LPS Assay for CD69 Biomarker Activity (AID 2284303). Particulars: primary human HUVEC with PBMC. The procedure, abridged:
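Human umbilical vein endothelial cells co-cultured with PBMC under LPS stimulation, chemical exposure 24 h; cell-surface CD69 measured by ELISA and fitted in the positive direction versus DMSO.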

A short description of assay [7]: IUF_NPC2c_oligodendrocyte_migration_120hr: Leibniz Research Institute for Environmental Medicine (IUF) 120-hour Neural Progenitor Cell Migration Assay for Oligodendrocyte Migration (NPC2c) (AID 2284297). The procedure, abridged:
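Read-out is the mean distance of O4-positive oligodendrocytes from the sphere core edge at 120 h, normalized to radial glia migration and fitted in the gain direction against DMSO. Spheres of primary human neural progenitors differentiated on laminin under continuous compound exposure.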

Assay [8] can be described thus: IUF_NPC2a_radial_glia_migration_120hr: Leibniz Research Institute for Environmental Medicine (IUF) 120-hour Neural Progenitor Cell Migration Assay for Radial Glia Migration (NPC2a) (AID 2284298). The procedure, abridged: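 Readout: distance in um from sphere core edge to migration-area edge, derived from Hoechst nuclei density with a threshold-defined polynomial boundary. Spheres: hNPC, GW 16-19, 0.3 mm, on PDL/laminin; exposure 5 days; DMSO is baseline.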

The nature of assay [9]: IUF_NPC2a_radial_glia_migration_72hr: Leibniz Research Institute for Environmental Medicine (IUF) 72-hour Neural Progenitor Cell Migration Assay for Radial Glia Migration (NPC2a) (AID 2284299). The procedure, abridged:
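Human fetal neural progenitor spheres (0.3 mm) plated on poly-D-lysine/laminin in N2 differentiation medium and exposed from day 0 at 7 concentrations; radial glia migration distance from sphere edge measured at 72 h on brightfield images, mean of four directions, vs DMSO.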

A short description of assay [10]: IUF_NPC2b_neuronal_migration_120hr: Leibniz Research Institute for Environmental Medicine (IUF) 120-hour Neural Progenitor Cell Migration Assay for Neuron Migration (NPC2b) (AID 2284300). The procedure, abridged:
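Read-out is mean distance from sphere edge to each TUBB3-positive neuron at 120 h, expressed relative to radial glia migration distance and to DMSO baseline. Single 0.3 mm human NPC spheres differentiated on laminin under continuous compound exposure.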

Assay [11] can be described thus: IUF_NPC3_neuronal_differentiation_120hr: Leibniz Research Institute for Environmental Medicine (IUF) 120-hour Neuronal Differentiation Assay (NPC3) (AID 2284301). The procedure, abridged:
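Primary human fetal neural progenitor spheres (GW 16-19, 0.3 mm) plated on poly-D-lysine/laminin in N2 medium, exposed from day 0 for 120 h with half-medium refresh at day 3. TUBB3+ cells as percent of Hoechst nuclei in migration area; DMSO baseline.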

A short description of assay [12]: IUF_NPC4_neurite_length_120hr: Leibniz Research Institute for Environmental Medicine (IUF) 120-hour Neuronal Morphology Assay for Neurite Length (NPC4) (AID 2284302). The procedure, abridged: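 Human fetal cortex (GW 16-19) neural progenitor spheres, 0.3 mm, were plated on poly-D-lysine/laminin in N2 differentiation medium and exposed from day 0 for 120 h, half-feeding at day 3. Mean TUBB3+ neurite length (µm) came from skeletonized images, relative to DMSO.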

Assay [13] can be described thus: IUF_NPC5_oligodendrocyte_differentiation_120hr: Leibniz Research Institute for Environmental Medicine (IUF) 120-hour Oligodendrocyte Differentiation Assay (NPC5) (AID 2284304; active means hit-call score of the fitted dose curve at least 0.9, where 1 is the maximum;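 further: primary human fetal neural progenitor spheres plated to migrate and differentiate; share of O4-positive cells among Hoechst nuclei found by CNN image analysis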). The procedure, abridged: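 Oligodendrocyte differentiation was scored after 120 h as the O4-positive share of Hoechst-stained nuclei across the neurosphere migration area, using a trained convolutional neural network on high-content fluorescence images. Human fetal neural progenitor spheres were dosed from day 0, normalised to DMSO.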

A short description of assay [14]: IUF_NPC4_neurite_area_120hr: Leibniz Research Institute for Environmental Medicine (IUF) 120-hour Neuronal Morphology Assay for Neurite Area (NPC4) (AID 2284305; active means hit-call score of the fitted dose curve at least 0.9, where 1 is the maximum). The procedure, abridged:
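Human fetal cortex-derived neural progenitor spheres (0.3 mm, GW 16-19) plated on poly-D-lysine/laminin in N2 differentiation medium and exposed from day 0 for 120 h across 7 concentrations plus solvent control. Neurite area is mean pixel area per TUBB3-positive neuron via skeletonization, analysed relative to DMSO.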

The nature of assay [15]: IUF_NPC2-5_cytotoxicity_72hr: Cytotoxicity Assessment at 72 hours in the Leibniz Research Institute for Environmental Medicine (IUF) Neural Progenitor Cell Migration and Differentiation Assay for Cytotoxicity (NPC2-5) (AID 2284306; active means hit-call score of the fitted dose curve at least 0.9, where 1 is the maximum;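 further: LDH release into supernatant measured by resorufin fluorescence marking membrane damage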). The procedure, abridged:
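Human fetal (GW 16-19) neural progenitor spheres, 0.3 mm, plated on poly-D-lysine/laminin in N2 differentiation medium and exposed from day 0 to 7 concentrations plus solvent control (DMSO ≤0.1%). LDH-dependent resazurin-to-resorufin fluorescence in supernatant at 72 h.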

The nature of assay [16]: IUF_NPC2-5_cytotoxicity_120hr: Cytotoxicity Assessment at 120 hours in the Leibniz Research Institute for Environmental Medicine (IUF) Neural Progenitor Cell Migration and Differentiation Assay (NPC2-5) (AID 2284307; active means hit-call score of the fitted dose curve at least 0.9, where 1 is the maximum). The procedure, abridged:
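Sphere plating starts differentiation and exposure together at day 0. Compound solution is half-replaced on day 3. At 120 h, medium supernatant is taken for an LDH membrane-integrity read based on resazurin reduction to resorufin fluorescence.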

A short description of assay [17]: IUF_NPC2-5_cell_number_120hr: Cell Number Assessment at 120 hours in the Leibniz Research Institute for Environmental Medicine (IUF) Neural Progenitor Cell Migration and Differentiation Assay (NPC2-5) (AID 2284308).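 Further: count of Hoechst-stained nuclei in migration zone around plated human neural progenitor spheres.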 The procedure, abridged: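 hNPC spheres, one per well, PDL/laminin, N2 medium, 37C, 5% CO2. Dosing day 0 → half-medium change with fresh compound day 3 → fix 120 h. Readout: Hoechst+ nuclei count, migration area; 7 concentrations plus solvent control.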

Several values for one entry are separate records, joined by “and”; a condition that tells them apart may be missing. Equal values may be shown once. Records with an inconclusive call do not appear. Some structures have more than one record in an assay (separate samples or runs), and their calls can disagree. Activity calls are given as the source filed them. How the source made its calls, unless noted: active means hit-call score of the fitted dose curve at least 0.9, where 1 is the maximum; inactive means score below 0.9.

E-selectin (Homo sapiens), sequence (P16581 whole entry, looked up): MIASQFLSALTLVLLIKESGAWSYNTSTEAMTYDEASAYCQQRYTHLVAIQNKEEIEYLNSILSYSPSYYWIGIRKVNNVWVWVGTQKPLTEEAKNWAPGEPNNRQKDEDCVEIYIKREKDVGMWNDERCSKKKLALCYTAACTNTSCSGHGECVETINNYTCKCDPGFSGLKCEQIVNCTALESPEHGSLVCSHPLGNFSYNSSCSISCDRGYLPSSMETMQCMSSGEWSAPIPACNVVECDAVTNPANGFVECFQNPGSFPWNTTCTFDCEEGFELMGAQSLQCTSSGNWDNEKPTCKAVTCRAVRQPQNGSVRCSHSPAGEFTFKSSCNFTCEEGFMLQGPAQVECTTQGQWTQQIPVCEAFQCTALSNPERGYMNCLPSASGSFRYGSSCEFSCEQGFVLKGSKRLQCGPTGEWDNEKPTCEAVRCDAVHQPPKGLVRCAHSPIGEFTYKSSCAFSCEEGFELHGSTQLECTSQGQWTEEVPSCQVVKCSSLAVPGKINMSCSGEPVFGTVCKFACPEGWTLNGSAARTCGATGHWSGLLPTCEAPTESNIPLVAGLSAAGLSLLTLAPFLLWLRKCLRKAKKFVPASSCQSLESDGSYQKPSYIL

With `OCC(F)(F)OC(F)(F)C(F)(F)OC(F)(F)C(F)(F)OC(F)(F)F`, the AC50 (in general, the concentration giving half of the maximal activity seen) was 38.6 µM (active) and 44.3 µM (active) in assay [1]; 47.8 µM (active) and 53.7 µM (active) in assay [2]; 43 µM (active) and 18.8 µM (active) in assay [3]; 45.9 µM (active) and 42.6 µM (active) in assay [4]; 21 µM (active) and 15.3 µM (active) in assay [5]; 6.46 µM (active) in the assay with CD69, CD69 (gene 969). The outcome was “inactive” in assay [6] and “inactive” with CD69, CD69 (gene 969).
As to `OCC(F)(F)OC(F)(F)C(F)(F)OC(F)(F)CO`, the outcome in [1], in assay [2], in assay [3], in assay [4], in [5] and in assay [6] was inactive. Further, the result in the assay with CD69, CD69 (gene 969) was inactive.
For the compound `O=C(O)C(F)(OC(F)(F)C(F)(F)C(F)(F)F)C(F)(F)F` (stereo not drawn), the outcome in assay [1], in [2], in [3], in assay [4], in assay [5] and in assay [6] was inactive. Further, the outcome in [7] was “inactive”; in [8], “inactive”; in [9], “inactive”; in assay [10], “inactive”; in assay [11], “inactive”; in the assay with CD69, CD69 (gene 969), “inactive”. The compound was called inactive in [13], in assay [15], in assay [16] and in [17]. For the same compound, the AC50 in [3] is 220 nM (active); in [4], 673 nM (active) and 652 nM (active); in assay [5] it was 30 µM (active); in assay [12] it was 342 nM (active); in [14] it was 338 nM (active).
Take `CCOP(=S)(OCC)SCSCC`: the compound was classed as inactive in assay [7], in assay [8], in assay [9], in assay [10], in [11] and in assay [12]. For the same compound, the compound was classed as inactive in assay [13], in assay [14], in assay [15], in assay [16] and in [17].
As to `O=C(O)C(F)(F)OC(F)(F)C(F)(F)OC(F)(F)F`, the result in [1], in [2], in assay [3], in assay [4], in [5] and in [6] was inactive. Also, in the assay with CD69, CD69 (gene 969), the outcome was inactive. In [5], the AC50 is 11.3 µM (active).
Regarding `CCOc1ccc(C(C)(C)COCc2cccc(Oc3ccccc3)c2)cc1`, the outcome in assay [7], in [8], in assay [9], in assay [10], in assay [11] and in assay [12] was inactive. Further, the compound was classed as inactive in assay [13], in assay [14], in assay [15], in [16] and in [17].
For `O=C(O)C=CC(F)(C(F)(F)F)C(F)(F)F`, the result in assay [1], in [2], in assay [3], in assay [4], in assay [5] and in assay [6] was inactive. Besides, the result with CD69, CD69 (gene 969) was inactive.
Take `CO/N=C(/C(=O)OC)c1ccccc1COc1ccccc1C`: the result in assay [7], in assay [10], in assay [12], in assay [14], in assay [15] and in assay [16] was inactive. Moreover, the AC50 in [8] was 22.9 µM (active); in assay [9], 21 µM (active); in assay [11] it was 2.33 µM (active); in assay [13] it was 13.9 µM (active); in [17], 19.7 µM (active).
Regarding `CCCCOCCOP(=O)(OCCOCCCC)OCCOCCCC`, the result in assay [7], in [8], in assay [9], in assay [10], in assay [11] and in assay [12] was inactive. In addition, the result in assay [14], in assay [16] and in assay [17] was inactive. Moreover, the AC50 in [13] is 3.24 µM (active).
With `O=C(O)C(F)(F)OC(F)(F)C(F)(F)OC(F)(F)C(=O)O`, the outcome in assay [1], in assay [2], in [3], in [4], in [5] and in assay [6] was inactive. For the same compound, the outcome with CD69, CD69 (gene 969) was inactive.
`COC(=O)C(F)(F)C(F)(F)OC(F)(C(F)(F)F)C(F)(F)OC(F)=C(F)F` (stereo not drawn): the result in [1], in [2], in [3], in assay [4], in [5] and in assay [6] was inactive. The result with CD69, CD69 (gene 969) was inactive.
